Assay results as given in PubChem BioAssay.
Results filed as inconclusive are left out. Calls of active or inactive are those of the source. Unless noted, how the calls were made is not given here.

Columns and labels:
[1] = target: GTPase HRas (Homo sapiens) (UniProt P01112); experiment: Ras wt fluorescent GTP loading blockade – biochemical, wildtype, multiplex bead flow cytometry, dose response (AID 1335;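 active means fitted half-maximal concentration within 10 nM to 100 µM, steepness 0.5 to 2, significant signal drop, low assay interference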); details: bead-based flow cytometry, Bodipy-GTP binding to GST-Ras; at 100 µM (top of the series)
Chain of GTPase HRas (Homo sapiens) (P01112 whole entry, looked up): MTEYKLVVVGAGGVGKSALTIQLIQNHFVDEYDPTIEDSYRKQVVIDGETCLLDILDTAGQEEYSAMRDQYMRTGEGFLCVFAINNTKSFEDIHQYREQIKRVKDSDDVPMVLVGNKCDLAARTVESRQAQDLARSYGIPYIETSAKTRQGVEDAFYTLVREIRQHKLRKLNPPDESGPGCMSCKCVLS

[2] = rapamycin-like changes in RPL19A-GFP expression – cell-based, S. cerevisiae, multiplex flow cytometry, primary screen (AID 1862; in the data active means percent of DMSO control GFP below about 86%;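 further: lower values mimic rapamycin by blocking the RPL19A rise seen in DMSO cells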); details: S. cerevisiae RPL19A-GFP strain, flow cytometry fluorescence, 3 h; at 10 µM; stronger effect = lower value
[3] = TOR pathway GLN3 branch reporter MEP2-GFP changes – S. cerevisiae, multiplex flow cytometry, primary screen (AID 1867;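 active means GFP response, as percent of the DMSO control, above the screen-wide mean plus 3 SD, about 139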;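 further: median GFP channel fluorescence of barcode-gated MEP2-GFP cells measured by flow cytometry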); details: S. cerevisiae MEP2-GFP strain, 3 h, at 10 µM, stronger effect = higher value
[4] = TOR pathway RTG branch CIT2 reporter changes – S. cerevisiae, GFP fusion, multiplex flow cytometry, primary screen (AID 1870;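 active means percent response above a set limit, the screen-wide mean plus 3 SD, cut at about 130% in these data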;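 further: barcoded CIT2-GFP strain pooled with four other GFP strains with rapamycin as positive control; median GFP fluorescence per well over plate mean of DMSO wells so 100% = DMSO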); details: S. cerevisiae CIT2-GFP expression, 3 h, at 10 µM, stronger effect = higher value
[5] = TOR pathway LAP4-GFP level changes – S. cerevisiae, multiplex flow cytometry, primary screen (AID 1873;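 active means GFP signal, as percent of the solvent control, above the screen mean plus 3 SD, about 149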); details: S. cerevisiae LAP4-GFP expression, 3 h, at 10 µM, stronger effect = higher value
[6] = yeast AGP1-GFP level changes, GLN3 branch – cell-based, multiplex flow cytometry, S. cerevisiae, primary screen (AID 1887;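 active means GFP signal above the screen-wide mean plus 3 SD, that is over about 124.5% of the solvent control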;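 further: AGP1-GFP fusion strain of S. cerevisiae within a five-strain barcoded multiplex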); details: 3 h, at 10 µM, stronger effect = higher value
[7] = reduced mouse 2C T cell binding to pMHC/ICAM-1 vesicles – MLPCN validation set, flow cytometry, LFA-1/ICAM-1 modulator project, pilot screen (AID 2523;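 active means response below a set limit, under 55% cells CD8-positive and vesicle-bound, and CD8 cells' 90th-percentile brightness under 279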;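 on vesicle binding response: mean PE anti-B7-1 fluorescence of CD8+ cells relative to row control; 100% = QL9-loaded vesicles with DMSO vehicle in the same plate row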); details: 2C mouse CD8+ T cells, at 7 µM, stronger effect = lower value; double positive events: measured here: CD8+/vesicle+ event percentage
[8] = target: Integrin beta-1 (Homo sapiens) + Integrin alpha-4 (Homo sapiens) (UniProt P13612+P05556); experiment: alpha4beta1 integrin LIBS antibody binding reduction – U937 cells, HUTS-21 mAb, flow cytometry, validation set, VLA-4 allosteric modulator project, pilot screen (AID 2674;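 active means inhibition above 50%, about 3 SD of the validation set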;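 further: antibody binding induced by the VLA-4 ligand LDV present at three times its Kd; 0% = LDV ligand with antibody and no compound and 100% = antibody without LDV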); details: HUTS-21 LIBS mAb binding, at 6.7 µM, stronger effect = higher value
Chain of Integrin beta-1 (Homo sapiens) + Integrin alpha-4 (Homo sapiens) (P05556 whole entry, looked up): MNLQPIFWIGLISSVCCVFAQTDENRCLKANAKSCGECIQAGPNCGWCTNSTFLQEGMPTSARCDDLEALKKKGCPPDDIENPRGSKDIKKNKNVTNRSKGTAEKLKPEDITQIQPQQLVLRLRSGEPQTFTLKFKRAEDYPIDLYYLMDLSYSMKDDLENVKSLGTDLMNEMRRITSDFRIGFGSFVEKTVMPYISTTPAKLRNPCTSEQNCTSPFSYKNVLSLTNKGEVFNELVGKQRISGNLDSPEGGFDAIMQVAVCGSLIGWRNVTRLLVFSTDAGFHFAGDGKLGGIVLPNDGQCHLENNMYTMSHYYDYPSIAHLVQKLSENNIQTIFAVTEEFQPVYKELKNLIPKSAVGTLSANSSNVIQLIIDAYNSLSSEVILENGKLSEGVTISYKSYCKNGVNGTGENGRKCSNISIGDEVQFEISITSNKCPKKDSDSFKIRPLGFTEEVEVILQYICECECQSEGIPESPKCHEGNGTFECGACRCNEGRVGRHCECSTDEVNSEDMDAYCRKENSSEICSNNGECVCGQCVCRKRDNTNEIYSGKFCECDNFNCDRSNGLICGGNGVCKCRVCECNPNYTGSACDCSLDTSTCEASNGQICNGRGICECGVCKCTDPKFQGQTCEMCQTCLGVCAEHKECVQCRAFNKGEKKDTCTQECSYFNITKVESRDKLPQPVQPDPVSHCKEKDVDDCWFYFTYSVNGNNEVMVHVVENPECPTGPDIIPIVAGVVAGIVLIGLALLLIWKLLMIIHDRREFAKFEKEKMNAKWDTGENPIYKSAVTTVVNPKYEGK
Chain of Integrin beta-1 (Homo sapiens) + Integrin alpha-4 (Homo sapiens) (P13612 whole entry, looked up): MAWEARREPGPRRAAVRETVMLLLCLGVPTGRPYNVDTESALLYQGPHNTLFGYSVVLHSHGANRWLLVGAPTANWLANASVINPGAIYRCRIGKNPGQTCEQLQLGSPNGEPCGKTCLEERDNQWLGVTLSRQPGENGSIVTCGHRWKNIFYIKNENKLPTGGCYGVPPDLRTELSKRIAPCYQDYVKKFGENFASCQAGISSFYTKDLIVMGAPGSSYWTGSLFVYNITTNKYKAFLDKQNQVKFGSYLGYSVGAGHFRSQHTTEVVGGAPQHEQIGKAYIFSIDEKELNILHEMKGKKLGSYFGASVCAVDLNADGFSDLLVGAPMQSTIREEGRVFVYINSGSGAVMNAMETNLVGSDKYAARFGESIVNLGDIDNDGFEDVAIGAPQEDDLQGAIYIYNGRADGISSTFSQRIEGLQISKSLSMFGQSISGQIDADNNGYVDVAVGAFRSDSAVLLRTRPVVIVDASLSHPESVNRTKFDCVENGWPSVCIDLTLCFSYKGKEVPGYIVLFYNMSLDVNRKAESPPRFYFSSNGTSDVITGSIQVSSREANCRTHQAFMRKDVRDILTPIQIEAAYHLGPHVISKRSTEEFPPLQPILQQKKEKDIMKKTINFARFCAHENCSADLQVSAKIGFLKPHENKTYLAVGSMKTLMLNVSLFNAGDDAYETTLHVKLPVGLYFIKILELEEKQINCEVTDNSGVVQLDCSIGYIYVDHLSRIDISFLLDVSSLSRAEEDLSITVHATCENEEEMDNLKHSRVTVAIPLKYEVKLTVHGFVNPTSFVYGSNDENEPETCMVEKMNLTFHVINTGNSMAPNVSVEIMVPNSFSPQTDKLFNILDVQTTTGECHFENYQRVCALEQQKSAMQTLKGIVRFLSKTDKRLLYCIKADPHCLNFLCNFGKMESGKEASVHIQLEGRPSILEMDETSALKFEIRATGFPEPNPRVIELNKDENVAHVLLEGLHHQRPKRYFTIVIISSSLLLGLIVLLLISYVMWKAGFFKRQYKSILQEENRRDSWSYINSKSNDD

[9] = calorie-restriction mimetic ROS inhibitors, yeast – validation compound set, pilot screen (AID 2706;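 active means superoxide response below 65% of plate, a cut near 3 SD across the whole screen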;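 further: yeast exposed to compound for one week at 30 degrees C before staining; 100% = mean of all compound wells on the same plate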); details: S. cerevisiae aging, superoxide DHE fluorescence; at 10 µM; stronger effect = lower value
[10] = target: Beta-adrenergic receptor kinase 1 (Homo sapiens) (UniProt P25098); experiment: GRK2 binders displacing RNA aptamer, biochemical, validation, human GRK2, bead flow cytometry (AID 488806;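 active means aptamer binding inhibition above 30%, about 3 SD of noise from non-fluorescent compounds; inactive means inhibition at or below 30%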); details: bead-bound GRK2, FAM-aptamer displacement, at 10 µM, stronger effect = higher value
Chain of Beta-adrenergic receptor kinase 1 (Homo sapiens) (P25098 whole entry, looked up): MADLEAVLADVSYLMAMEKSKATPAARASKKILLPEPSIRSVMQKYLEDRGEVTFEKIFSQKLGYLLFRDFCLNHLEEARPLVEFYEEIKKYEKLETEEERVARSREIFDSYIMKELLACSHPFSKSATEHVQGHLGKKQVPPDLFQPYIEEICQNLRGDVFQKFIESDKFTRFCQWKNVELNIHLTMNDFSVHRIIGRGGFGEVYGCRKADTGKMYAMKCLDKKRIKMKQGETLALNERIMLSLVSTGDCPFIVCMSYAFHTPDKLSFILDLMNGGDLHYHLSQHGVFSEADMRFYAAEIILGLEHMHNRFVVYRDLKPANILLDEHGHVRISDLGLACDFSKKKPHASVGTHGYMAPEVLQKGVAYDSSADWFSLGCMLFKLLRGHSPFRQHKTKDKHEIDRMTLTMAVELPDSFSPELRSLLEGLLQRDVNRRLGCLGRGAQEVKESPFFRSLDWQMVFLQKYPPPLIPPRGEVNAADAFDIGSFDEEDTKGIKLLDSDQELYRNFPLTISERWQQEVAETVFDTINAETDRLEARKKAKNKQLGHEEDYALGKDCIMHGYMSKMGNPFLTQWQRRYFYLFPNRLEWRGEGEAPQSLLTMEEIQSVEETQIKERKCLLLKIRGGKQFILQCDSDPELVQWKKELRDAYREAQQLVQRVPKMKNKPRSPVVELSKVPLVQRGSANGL

[11] = target: Beta-2 adrenergic receptor (Homo sapiens) (UniProt P07550); experiment: agonist-induced loss of surface beta2AR – cell-based, FAP fluorogen, flow cytometry, validation set, pilot screen (AID 504459;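 active means percent response above 42, roughly 3 SD of non-fluorescent test compounds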;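 further: agonist-driven loss of surface beta2AR via internalization measured by FAP dye flow cytometry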); details: Am2.2-beta2AR cells, at 10 µM, stronger effect = higher value
Chain of Beta-2 adrenergic receptor (Homo sapiens) (P07550 whole entry, looked up): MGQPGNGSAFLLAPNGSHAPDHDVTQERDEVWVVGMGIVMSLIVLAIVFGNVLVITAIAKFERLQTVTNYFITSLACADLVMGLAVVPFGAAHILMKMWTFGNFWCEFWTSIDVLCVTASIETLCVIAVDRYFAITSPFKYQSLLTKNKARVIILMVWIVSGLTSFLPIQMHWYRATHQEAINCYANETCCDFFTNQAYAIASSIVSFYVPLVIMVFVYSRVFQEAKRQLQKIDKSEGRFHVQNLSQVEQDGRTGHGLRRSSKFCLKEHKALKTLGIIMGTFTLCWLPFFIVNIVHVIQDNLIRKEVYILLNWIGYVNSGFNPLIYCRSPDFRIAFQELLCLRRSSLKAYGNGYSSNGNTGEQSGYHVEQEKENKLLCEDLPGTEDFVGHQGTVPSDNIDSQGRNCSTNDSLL

[12] = target: AP-2 complex subunit beta (Homo sapiens) (UniProt P63010); experiment: beta-arrestin/AP2 interaction blockers – biochemical, validation set, GST-AP2 beads, flow cytometry, pilot screen (AID 504541;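 active means inhibition above 54%, about 3 SD of non-fluorescent compounds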;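 further: AP2 carries R879A mutation and is captured from E. coli lysate; bead-bound FITC arrestin peptide fluorescence measuring arrestin peptide binding to AP2; 0% = DMSO wells and 100% = excess unlabeled arrestin peptide control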); details: FITC arrestin peptide, at 10 µM, stronger effect = higher value
[13] = cytosolic pH regulators acting via V-ATPase – S. cerevisiae, pHLuorin, HTS validation (AID 504600; in the data active means response above about 15%;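 further: plate controls were DMSO for no effect and reference compound for full effect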); details: V-ATPase proton transport, at 10 µM, stronger effect = higher value
[14] = tested on: anti-desmoglein-3 scFv antibody binding to human DSG3; experiment: blockers of pathogenic pemphigus antibody–desmoglein-3 binding – biochemical, validation compound set, bead-based, flow cytometry, pilot screen (AID 588368;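 active means binding below the plate cutoff, the plate median minus 3 SD, with a reading above zero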;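 further: signal is the median channel fluorescence of bead-bound GFP antibody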); details: Protein G beads, DSG3-Fc, scFv-GFP binding, at 10 µM, stronger effect = lower value
[15] = tested on: Botulinum neurotoxin type F light chain protease (Clostridium botulinum); experiment: Clostridium botulinum type F light chain protease inhibitors, microsphere substrate cleavage, validation (AID 588459); details: multiplex microsphere protease substrate cleavage assay, flow cytometry; at 10 µM; stronger effect = higher value
[16] = target: Botulinum neurotoxin type A (Clostridium botulinum) (UniProt P0DPI0); experiment: BoNT/A light chain protease inhibitors, biochemical, multiplex microsphere flow cytometry, validation set (AID 588460); details: at 10 µM, stronger effect = higher value
[17] = target: Lethal factor (Bacillus anthracis) (UniProt P15917); experiment: Bacillus anthracis lethal factor inhibition, microsphere flow cytometry protease assay, validation at 10 µM (AID 588461); details: multiplex microsphere protease cleavage assay, stronger effect = higher value
Chain of Lethal factor (Bacillus anthracis) (P15917 whole entry, looked up): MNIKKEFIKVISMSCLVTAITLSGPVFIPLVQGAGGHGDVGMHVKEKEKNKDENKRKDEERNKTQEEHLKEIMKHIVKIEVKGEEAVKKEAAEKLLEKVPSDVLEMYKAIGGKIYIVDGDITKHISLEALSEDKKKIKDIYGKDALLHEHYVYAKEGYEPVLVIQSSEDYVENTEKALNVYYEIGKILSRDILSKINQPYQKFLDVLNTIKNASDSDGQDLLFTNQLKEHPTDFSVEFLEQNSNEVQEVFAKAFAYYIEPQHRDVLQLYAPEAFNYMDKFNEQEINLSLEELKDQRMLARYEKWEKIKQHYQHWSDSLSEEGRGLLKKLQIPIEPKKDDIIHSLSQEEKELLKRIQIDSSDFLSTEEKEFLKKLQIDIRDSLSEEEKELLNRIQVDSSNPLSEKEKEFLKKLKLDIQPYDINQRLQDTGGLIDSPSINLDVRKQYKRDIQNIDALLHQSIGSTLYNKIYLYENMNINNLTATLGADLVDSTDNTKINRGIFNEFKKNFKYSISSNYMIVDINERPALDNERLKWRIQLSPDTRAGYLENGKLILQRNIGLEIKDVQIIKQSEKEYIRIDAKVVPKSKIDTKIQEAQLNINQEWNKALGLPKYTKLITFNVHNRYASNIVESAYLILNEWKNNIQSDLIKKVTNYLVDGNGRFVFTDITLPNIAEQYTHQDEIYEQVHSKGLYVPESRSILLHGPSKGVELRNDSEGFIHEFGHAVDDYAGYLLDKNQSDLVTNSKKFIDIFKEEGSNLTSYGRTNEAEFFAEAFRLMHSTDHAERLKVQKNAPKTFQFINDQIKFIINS

[18] = Nile Red efflux blockade in pump-expressing yeast – validation compound set, multiplex, phenotypic, pilot screen (AID 588506;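 active means efflux inhibition above 0.42, the validation set average plus 4 SD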;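 further: Nile Red retained in cells so higher fluorescence means more efflux inhibition; 0 = negative control wells and 1 = enniatin B 25 µM full block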); details: S. cerevisiae pump-expressing triplex, Nile Red efflux flow cytometry; at 10 µM; stronger effect = higher value
[19] = target: ATP-binding cassette sub-family B member 6 (Homo sapiens) (UniProt Q9NP58); experiment: blockers of ABCB6-driven porphyrin uptake – K562-ABCB6 cells, flow cytometry, validation set, pilot screen (AID 588550;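 active means inhibition above the screen-wide mean plus 3 SD, about 51%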;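 further: 0% = DMSO wells and 100% = benzethonium chloride 70 µM positive control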); details: K562-ABCB6 porphyrin accumulation, 1 h, at 10 µM, stronger effect = higher value
Chain of ATP-binding cassette sub-family B member 6 (Homo sapiens) (Q9NP58 whole entry, looked up): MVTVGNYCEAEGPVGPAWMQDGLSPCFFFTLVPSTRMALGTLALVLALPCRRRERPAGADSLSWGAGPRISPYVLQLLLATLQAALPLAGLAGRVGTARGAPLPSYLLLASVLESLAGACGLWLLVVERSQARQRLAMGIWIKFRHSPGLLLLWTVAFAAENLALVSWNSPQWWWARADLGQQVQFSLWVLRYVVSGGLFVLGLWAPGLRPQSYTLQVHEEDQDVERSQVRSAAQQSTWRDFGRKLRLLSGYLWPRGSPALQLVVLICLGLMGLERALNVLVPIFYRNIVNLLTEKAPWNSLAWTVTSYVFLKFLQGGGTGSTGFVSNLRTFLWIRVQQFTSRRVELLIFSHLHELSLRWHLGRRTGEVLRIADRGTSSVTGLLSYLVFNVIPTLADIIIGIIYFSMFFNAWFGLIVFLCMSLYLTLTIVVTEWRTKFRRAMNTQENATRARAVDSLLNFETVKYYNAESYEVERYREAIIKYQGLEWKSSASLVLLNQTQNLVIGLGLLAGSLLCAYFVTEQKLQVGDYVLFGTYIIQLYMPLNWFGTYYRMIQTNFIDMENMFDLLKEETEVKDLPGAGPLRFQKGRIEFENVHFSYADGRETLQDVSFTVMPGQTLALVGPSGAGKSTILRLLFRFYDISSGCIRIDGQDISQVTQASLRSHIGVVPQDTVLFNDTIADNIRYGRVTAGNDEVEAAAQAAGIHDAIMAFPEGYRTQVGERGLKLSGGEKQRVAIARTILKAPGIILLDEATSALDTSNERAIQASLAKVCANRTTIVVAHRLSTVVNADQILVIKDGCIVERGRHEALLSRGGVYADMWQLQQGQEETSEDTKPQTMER

[20] = AML differentiation inducers, ER-HoxA9 marrow cells – cell-based, GFP/MAC1 double positive, flow cytometry, validation set, primary screen (AID 588685;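 active means differentiation response of at least 50%, scaled between solvent and reference control, from cells with both markers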;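 further: compound exposure lasts four days before antibody staining and flow analysis; 0% = DMSO wells and 100% = 5 µM fulvestrant positive control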); details: stronger effect = higher value

O=c1[nH]c(=S)[nH]c(O)c1N=Nc1ccc(S(=O)(=O)N2CCc3ccccc32)cc1
95.9%: GTP binding, percent of control [1]

CCOCCCn1c(N)c(C(=O)Nc2sc3c(c2C(=O)OC)CCCC3)c2nc3ccccc3nc21
122%: GTP binding, percent of control [1]

O=c1[nH]c(=S)[nH]c(O)c1N=Nc1cc2c(cc1[N+](=O)[O-])OCO2
66.6%: GTP binding, percent of control [1]

CN(C)c1ccc(/C=C/C=C2/C(=O)NC(=O)N(c3ccccc3)C2=O)cc1
81.4%: GTP binding, percent of control [1]

CCCCN1C(=O)/C(=C\c2ccco2)C(=O)N(CCc2ccccc2)C1=O
131%: GTP binding, percent of control [1]

C#C[C@]1(O)CC[C@H]2[C@@H]3CCC4=CC(=O)CC[C@]4(C)[C@H]3CC[C@@]21C
active: GFP response vs DMSO [3] 140%
64.1%: double positive events [7]
inactive: percent of DMSO control GFP [2] 88.7% | percent response of DMSO control [4] 106% | GFP response vs DMSO [5] 80.9% | GFP response, % of DMSO [6] 87.7% | vesicle binding response [7] 255% | inhibition [8] 3.55% | superoxide response (% of plate) [9] 97.8% | aptamer binding inhibition [10] 1% | response [11] -8% | inhibition [12] 14.2% | response [13] -3.36% | binding (% of control) [14] 102% | inhibition [15] 2.5% | inhibition [16] -0.5% | inhibition [17] -1.2% | efflux inhibition (fraction of control) [18] 0.3 | inhibition [19] 9% | differentiation response [20] -0.82%

O=C1C(=O)c2ccccc2-c2ccccc21
active: percent of DMSO control GFP [2] 73.2% | aptamer binding inhibition [10] 67% | response [11] 112% | efflux inhibition (fraction of control) [18] 2.06 | differentiation response [20] 100%
61.3%: double positive events [7]
inactive: GFP response vs DMSO [3] 126% | percent response of DMSO control [4] 92.9% | GFP response vs DMSO [5] 60.6% | GFP response, % of DMSO [6] 36.3% | vesicle binding response [7] 176% | inhibition [8] -0.43% | superoxide response (% of plate) [9] 83% | response [13] 0.26% | binding (% of control) [14] 98.9% | inhibition [15] 5.3% | inhibition [16] 0.6% | inhibition [17] -4.7% | inhibition [19] -64%
